High-throughput results from PubChem.
FMDV antiviral = foot and mouth disease virus antiviral activity; FMDV antiviral cell-based qHTS; Potency, µM (doses to about 57.9 µM), inactives show top-dose activity change, negative = inhibition, usual class: inhibitors; 410,000 tested, 1.2% active; calls by dose curve; tested in HEK293T cells; note: read-out not given here; potency is the fitted concentration of half-maximal effect; nearly all actives have a fitted effect of over 45% in size
Lassa entry inh = Lassa virus entry inhibition; Lassa virus pseudotype entry inhibition, cell reporter; Potency, µM (titrated, usually from 37.9 µM), without a hit: at the top dose activity change, negative = inhibition, hits mostly inhibitors; 300,000 tested, 1.2% active; AID 540256; calls by dose curve; tested in HEK293 cells; note: potency is the fitted concentration of half-maximal effect; nearly all actives have a fitted effect of over 50% in size
MARV entry inh = blocks Marburg virus binding to or entry into cells. Marburg virus pseudotyped entry inhibition, cell reporter. Potency, µM (doses to about 37.8 µM), without a hit: top-dose activity change, negative = inhibition, actives largely listed as inhibitors. 300,000 tested, 1.8% active. AID 540276; calls by dose curve; tested in HEK293 cells; note: potency is the fitted concentration of half-maximal effect
HCMV antiviral = human cytomegalovirus inhibition; HFF cells, HCMV-luciferase reporter, 72 h; hits give low values; activity change, negative = inhibition, % at 57.5 µM; 410,000 tested, 4.5% active; AID 1259415; in the data active = activity change below about -60%; inconclusive = no clear call, values can overlap the other calls; inactive = above about -39%
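Compounds were evaluated in HFFs infected with an HCMV luciferase reporter virus (MOI 1 PFU/cell). Luciferase in lysates collected 72 h post infection served as the replication measure.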
* = called active by the depositor; [ ] = remark or other dose. In the library only some 6.2% were active in any assay of this set; here they are far more common. % is set by controls: 0 for no effect and ±100 for the full control effect.

COc1cccc(OC)c1Nc1nc(C)nc2c1nnn2Cc1ccccc1Cl was read as FMDV antiviral -14%, Lassa entry inh 2%, MARV entry inh 0%[46.1 µM] and HCMV antiviral -10.
Cc1csc(NC(=O)CSc2nnc3ncccn23)n1 was read as FMDV antiviral -12%, Lassa entry inh 4%, MARV entry inh 4% and HCMV antiviral -87*.
CCOC(=O)N1CCN(C(=O)c2ccc3c(c2)NC(=O)/C(=C/c2ccccc2)S3)CC1 was read as FMDV antiviral 11%, Lassa entry inh inconclusive, MARV entry inh inconclusive and HCMV antiviral inconclusive.
For Cc1cc(C(=O)CSc2nnc(-c3cccs3)o2)c(C)n1-c1ccccc1 the results were FMDV antiviral 11µM*, Lassa entry inh -18%, MARV entry inh inconclusive and HCMV antiviral -23.
Screening O=C(Nc1nc2ccccc2[nH]1)c1ccc(OC(F)F)cc1 returned FMDV antiviral 13µM*, Lassa entry inh inconclusive, MARV entry inh inconclusive and HCMV antiviral 33.
CCOCCCNC(=O)c1cc(Cl)c(NC(=O)C2=C(C)OCCS2)cc1OC was read as FMDV antiviral -1%, Lassa entry inh inconclusive, MARV entry inh 6%[46.1 µM] and HCMV antiviral -80*.
`O=C(Nc1ccccc1Cl)c1ccc([N+](=O)[O-])o1` gave FMDV antiviral -11%, Lassa entry inh inconclusive, MARV entry inh 13µM* and HCMV antiviral -101*.
`CCOC(=O)[C@]12CCCC=C1N(Cc1ccc3c(c1)OCO3)C(=O)[C@H](CC(=O)NCc1cccc(C(F)(F)F)c1)C2` gave FMDV antiviral -15% and HCMV antiviral -65*.
`CC1Cc2ccccc2N1S(=O)(=O)c1cccc(C(=O)NNC(=O)c2ccccc2F)c1` (stereo unspecified) gave FMDV antiviral -1% and HCMV antiviral 0.
For CC(=O)c1cccc(NC(=O)CCS(=O)(=O)c2ccc(Br)s2)c1 the results were FMDV antiviral -11%, Lassa entry inh 3%[46.1 µM], MARV entry inh inconclusive and HCMV antiviral inconclusive.
For O=C(CCl)Nc1ccc(S(=O)(=O)NC2=NCCCCC2)cc1 the results were FMDV antiviral 32µM*, Lassa entry inh inconclusive, MARV entry inh inconclusive and HCMV antiviral -37.
For O=C(CCN1CC2CCC(CC2)C1)c1cccs1 the results were FMDV antiviral 25µM*, Lassa entry inh -13%, MARV entry inh -4% and HCMV antiviral 20.
For NC(=O)c1ccccc1N/C=C/C(=O)c1ccc(Cl)cc1Cl the results were FMDV antiviral -77%, Lassa entry inh inconclusive, MARV entry inh 5.6µM* and HCMV antiviral 43.
Screening c1ccc(C2CN3CCSC3=N2)cc1 (stereo unspecified) returned FMDV antiviral -10%, Lassa entry inh 30%, MARV entry inh inconclusive and HCMV antiviral 0.
`COc1cc(C(=O)Nc2nnc(Cc3ccccc3)s2)cc(OC)c1OC` gave FMDV antiviral -27%, Lassa entry inh inconclusive, MARV entry inh inconclusive and HCMV antiviral -14.
For COC(=O)c1ccc(CNC(=O)COC(=O)c2ccc(N(C)C)cc2)cc1 the results were FMDV antiviral inconclusive, Lassa entry inh inconclusive, MARV entry inh inconclusive and HCMV antiviral -66*.
C[C@H]1[C@@H](NS(=O)(=O)c2cn(C)cn2)CC[C@@]23CCCN2C(=O)CCC[C@@H]13 was read as HCMV antiviral -102*.
`Nc1nc(=S)c2[nH]c(=S)[nH]c2[nH]1` gave FMDV antiviral -3%, Lassa entry inh -7%[46.1 µM], MARV entry inh -2%[46.1 µM] and HCMV antiviral -12.
For COc1ccc(C(C(=O)Nc2ccc3c(c2)OCCO3)n2c(=O)c(-c3cc4ccccc4[nH]3)nc3ccccc32)cc1 (stereo unspecified) the results were FMDV antiviral inconclusive and HCMV antiviral 42.
`CCOc1ccc(OCc2cccc(C(=O)N/N=C/c3cccnc3)c2)cc1` gave FMDV antiviral -40%, Lassa entry inh 1.6µM*, MARV entry inh 0.32µM* and HCMV antiviral 83.
COc1ccc(-c2cc(C(=O)OCC(=O)NC3CC3)c3ccccc3n2)cc1 was read as FMDV antiviral 13% and HCMV antiviral 0.
For COCCn1c(Cc2ccccc2)nnc1SCC(=O)N1CCOCC1 the results were FMDV antiviral -2% and HCMV antiviral -21.
For CCOC(=O)CC(=O)CSc1nc2sc(C)cc2c(=O)n1Cc1ccco1 the results were FMDV antiviral -28%, Lassa entry inh 0%, MARV entry inh -5% and HCMV antiviral -25.
